Experimental data reported in the supplement of paper PMC12494721.
Counter-ions that a name gives are not always drawn.

What was measured:
Conditions in all cases: incubation time: 27 h, anaerobic, 37 °C;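 for the amine columns active = adjusted P below 0.05 in both replicates with a change the same way and a mean fold change under 0.8 or over 1.25; inactive = the rest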
[1] = tested on: Clostridium sporogenes DSM 1664; experiment: growth (OD595) fold change vs plate DMSO controls (fold change (ratio)); higher = more growth
Outline: (§1)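 The measure reported is growth, taken as fold change against the median of DMSO controls on the same plate. Anaerobic mGAM cultures in 96-well plates (27 h, 37 °C) were read at 595 nm, blank-subtracted, corrected for compound background using 20 µM compound solutions in water, and multiplied by a calibration factor of 5 to give OD. Any fold change above 1.5 became NA, and 2 biological replicates were averaged.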

Escherichia coli IAI1 [2] = experiment: as above
Outline: as §1

[3] = tested on: Klebsiella aerogenes DSM 30053; experiment: as above
Outline: as §1

[4] = tested on: Ruminococcus gnavus DSM 108212; experiment: as above
Outline: as §1

[5] = tested on: Klebsiella aerogenes DSM 30053; experiment: fold change of Histamine concentration vs plate DMSO controls (fold change (ratio)); higher = more amine produced, active = hit call of the paper (significant change in both replicates, either direction)
Outline: (§2)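 Extracts of whole anaerobic mGAM cultures were analysed for amines by LC–triple-quadrupole MS with dynamic MRM and external calibration curves, with drift corrected within batch. Four gut strains were grown at 37 °C for 27 h in 80 µL wells with compounds at 20 µM final, sweeteners at 50 µM final. Each value expresses fold change over plate DMSO controls. The average of 2 biological replicates is shown.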

[6] = tested on: Clostridium sporogenes DSM 1664; experiment: fold change of Tryptamine concentration vs plate DMSO controls (fold change (ratio)); higher = more amine produced, active = hit call of the paper (significant change in both replicates, either direction)
Outline: as §2

[7] = tested on: Ruminococcus gnavus DSM 108212; experiment: as above
Outline: as §2

Escherichia coli IAI1 [8] = experiment: fold change of Putrescine concentration vs plate DMSO controls (fold change (ratio)); higher = more amine produced, active = hit call of the paper (significant change in both replicates, either direction)
Outline: as §2

[9] = tested on: Klebsiella aerogenes DSM 30053; experiment: as above
Outline: as §2

Escherichia coli IAI1 [10] = experiment: fold change of Cadaverine concentration vs plate DMSO controls (fold change (ratio)); higher = more amine produced, active = hit call of the paper (significant change in both replicates, either direction)
Outline: as §2

[11] = tested on: Klebsiella aerogenes DSM 30053; experiment: as above
Outline: as §2

[12] = tested on: Ruminococcus gnavus DSM 108212; experiment: fold change of 2-Phenylethylamine concentration vs plate DMSO controls (fold change (ratio)); higher = more amine produced, active = hit call of the paper (significant change in both replicates, either direction)
Outline: as §2

Compound	growth [1]	growth (Escherichia coli IAI1 [2])	growth [3]	growth [4]	fold change of Histamine concentration [5]	fold change of Tryptamine concentration [6]	fold change of Tryptamine concentration [7]	fold change of Putrescine concentration (Escherichia coli IAI1 [8])	fold change of Putrescine concentration [9]	fold change of Cadaverine concentration (Escherichia coli IAI1 [10])	fold change of Cadaverine concentration [11]	fold change of 2-Phenylethylamine concentration [12]
O=C1OC(c2ccc(O)cc2)(c2ccc(O)cc2)c2ccccc21 [Phenolphthalein] (20 µM)	1.03	0.983	0.993	0.964	1 (inactive)	0.974 (inactive)	1 (inactive)	0.991 (inactive)	0.977 (inactive)	0.965 (inactive)	1.02 (inactive)	0.986 (inactive)
CCCC(=O)OCOC(=O)C1=C(C)NC(C)=C(C(=O)OC)C1c1cccc(Cl)c1Cl (stereo not given) [Clevidipine] (20 µM)	0.828	1.03	1.01	1.22	1.01 (inactive)	0.829 (inactive)	0.902 (inactive)	1.04 (inactive)	1.01 (inactive)	0.985 (inactive)	0.998 (inactive)	0.928 (inactive)
COC(=O)CCc1ccc(OCC(O)CNC(C)C)cc1 (stereo not given) [Esmolol hydrochloride] (20 µM)	0.978	0.87	0.987	0.947	0.88 (inactive)	0.972 (inactive)	1.1 (inactive)	0.959 (inactive)	0.988 (inactive)	1.09 (inactive)	1.02 (inactive)	1.07 (inactive)
CC(=O)OCC(CCn1cnc2cnc(N)nc21)COC(C)=O [Famciclovir] (20 µM)	0.805	1.06	0.981	0.993	1.15 (inactive)	1.03 (inactive)	1.05 (inactive)	1.03 (inactive)	1.01 (inactive)	1.01 (inactive)	0.979 (inactive)	1.04 (inactive)
CCOC(=O)C1=C(C)NC(C)=C(C(=O)OC)C1c1cccc([N+](=O)[O-])c1 (stereo not given) [Nitrendipine] (20 µM)	1.04	1.01	1.02	1.06	1.08 (inactive)	0.947 (inactive)	0.911 (inactive)	1.09 (inactive)	0.993 (inactive)	1.01 (inactive)	1.01 (inactive)	0.913 (inactive)
CC(=C(CCO)SSCC1CCCO1)N(C=O)Cc1cnc(C)nc1N (stereo in doubt) [Fursultiamine hydrochloride] (20 µM)	1.08	1.03	0.989	0.992	1.04 (inactive)	0.983 (inactive)	0.969 (inactive)	1.09 (inactive)	1.01 (inactive)	0.973 (inactive)	0.986 (inactive)	0.967 (inactive)
C[C@]12C=CC(=O)C=C1CC[C@H]1[C@@H]3C[C@@H](O)[C@](O)(C(=O)CO)[C@@]3(C)C[C@H](O)[C@@]12F [Triamcinolone] (20 µM)	1.01	0.986	1.02	0.944	0.954 (inactive)	0.918 (inactive)	1.02 (inactive)	0.976 (inactive)	1.02 (inactive)	0.994 (inactive)	0.992 (inactive)	1.07 (inactive)
CN1CCN(CCCN2c3ccccc3Sc3ccc(C(F)(F)F)cc32)CC1 [Trifluoperazine dihydrochloride] (20 µM)	1.25	1.08	1.05	0.968	0.886 (inactive)	1.06 (inactive)	0.93 (inactive)	1.04 (inactive)	0.955 (inactive)	1.05 (inactive)	1.03 (inactive)	0.964 (inactive)
c1ccc2c(c1)ccc1ccccc12 [Phenanthrene] (20 µM)	0.976	0.992	0.975	0.96	1 (inactive)	1.02 (inactive)	1.07 (inactive)	0.992 (inactive)	0.817 (inactive)	0.904 (inactive)	1.12 (inactive)	1.09 (inactive)
C[N+](C)(C)CCCCCC[N+](C)(C)C [Hexamethonium dibromide dihydrate] (20 µM)	0.959	0.998	1	0.892	1.02 (inactive)	1.02 (inactive)	1.03 (inactive)	1.04 (inactive)	0.982 (inactive)	0.984 (inactive)	1 (inactive)	1.01 (inactive)
